Drawing on PubChem BioAssay (NCI), this text covers growth for twelve molecules.

What all share (test): NCI-60 one-dose screen, 48 h (100 = growth as untreated, 0 = no growth, -100 = all killed)
Common to all, as to conditions: 10 µM unless noted

Experiment [1] deals with DU-145 prostate.
For experiment [2], the system named is K-562 leukemia.
Experiment [3] has as its system MALME-3M melanoma.
Experiment [4] relates to MDA-MB-231 breast.
Experiment [5] deals with RXF 393 renal.
Experiment [6] has as its system SF-268 CNS.
For experiment [7], the system named is SF-295 CNS.
Experiment [8] relates to SF-539 CNS.
Experiment [9] deals with UACC-257 melanoma.
Experiment [10] has as its system M14 melanoma.

About 83,000 compounds went through this panel and 20% of them were active in at least one assay; those are over-represented in the sample as a whole.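 Treatment: one concentration, 48 hours, 96-well format. Scoring: percent growth, with anything below 10 considered active.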 Values without a mark were called inactive. The source made the active and inactive calls.

Take `Cn1cc(-c2csc(-c3cn(CCN)c4ccccc34)n2)c2cccnc21`: the growth was 75.6% in [1]; -44.3% (active) in experiment [2]; 68.2% in experiment [3]; 45.7% in experiment [4]; 70.9% in experiment [5]; 64.4% in experiment [6]. Also, the growth in experiment [7] was 58.6%; in experiment [8], 47.9%; in experiment [9], 78.1%; in experiment [10], 43.4%.
On to `CC(=O)c1c(C)[nH]c(-c2nc3ccc(N4CCN(C)CC4)cc3[nH]2)c1-c1ccc2c(c1)OCCO2`, for which the growth was 74.3% in experiment [1]; 31.2% in experiment [2]; 33.7% in experiment [3]; 36% in experiment [4]; 49.2% in [5]; 68.8% in experiment [6]. Also, the growth in experiment [7] was 44.4%; in experiment [8], 41.7%; in [9] it was 48.2%; in experiment [10], 40.1%.
In the case of `Cc1cc(N2CCCCC2)nc(N(CCCNc2ccnc3cc(Cl)ccc23)Cc2ccco2)n1`, the growth in experiment [1] was 39%; in experiment [2], 3.78% (active); in [3] it was -5.59% (active); in experiment [4], 21.8%; in [5], 19.6%; in experiment [6], 44%. The growth was 20.3% in experiment [7], -36.5% (active) in [8], 49.4% in [9] and -74.4% (active) in experiment [10].
Turning to `C=C1C(=O)O[C@H]2[C@H]1CC/C(COC(=O)N[C@H](Cc1c[nH]c3ccccc13)C(=O)OC)=C\CC[C@@]1(C)O[C@@H]21`, the growth was 40.9% in experiment [1]; 7.14% (active) in experiment [2]; 4.76% (active) in [3]; 26.8% in experiment [4]; -25.5% (active) in experiment [5]; 72.6% in [6]. In addition, the growth in [7] was 91.9%; in experiment [8], 11.6%; in [9] it was 63.7%; in [10], 44.1%.
As to `Fc1ccc(NCc2nnc(-c3ccc(Cl)cc3)o2)cc1`, the growth in experiment [1] is 95.5%; in experiment [2] it was 53.8%; in experiment [3], 93.8%; in [4] it was 55.6%; in experiment [5], 84.8%; in experiment [6], 77.9%. Moreover, the growth was 77.9% in experiment [7], 90.6% in experiment [8], 68.4% in experiment [9] and 77.9% in [10].
As to `Cc1cc(N2CCCCC2)nc(N(CCNc2ccnc3cc(Cl)ccc23)Cc2ccco2)n1`, the growth in [1] was 46.4%; in experiment [2] it was 2.04% (active); in experiment [3], 40.2%; in experiment [4], 32.9%; in [5], 33.3%; in experiment [6], 60.7%. Further, the growth in [7] was 48.7%; in experiment [8] it was 30.7%; in [9], 88%; in experiment [10], 9.4% (active).
Turning to `COc1ccc(CCN2C(=O)C(C)(C)SC2=S)cc1OC`, the growth in [1] is 98.8%; in [2], 100%; in experiment [3], 96.2%; in experiment [4], 97.5%; in [5], 109%; in experiment [6] it was 94.7%. Further, the growth in [7] is 96.8%; in experiment [8], 105%; in experiment [9], 98.9%; in experiment [10] it was 98.4%.
With `NC1=C(C/C(N)=N\O)C(c2ccccc2Cl)c2c(ccc3ccccc23)O1` (stereo not given), the growth is 106% in experiment [1]; 22.8% in experiment [2]; 58.5% in experiment [3]; 86.9% in [4]; 86.4% in [5]; 82.2% in experiment [6]. The growth in experiment [7] is 66.7%; in [8] it was 83.6%; in [9], 96.1%; in experiment [10] it was 59.8%.
In the case of `CCCCC[C@H]1C/C=C2/C(=O)C(Cl)=C[C@@H]2C/C=C\CCCC(=O)O1`, the growth in [1] was -83.1% (active); in experiment [2], 2.39% (active); in experiment [3], -35.2% (active); in [4] it was -10.7% (active); in experiment [5] it was -90.9% (active); in [6] it was -37.1% (active). Moreover, the growth in experiment [7] is -35% (active); in experiment [8], -76.7% (active); in experiment [9], -53.3% (active); in experiment [10], -52.8% (active).
Turning to `Cc1ccc(/C=C(\C#N)c2cc3ccccc3n2C)cc1`, the growth was 25.5% in [1]; 14.7% in experiment [2]; 59.8% in [3]; 18.7% in experiment [4]; 20.6% in experiment [5]; 64.4% in experiment [6]. In addition, the growth in experiment [7] was 9.43% (active); in experiment [8], 8.03% (active); in experiment [9] it was 89.6%; in [10], 14%.
On to `NCCNc1nc(-c2ccccc2)nc2nc(-c3ccccc3)oc12`, for which the growth was 98.2% in experiment [1]; 24.2% in [2]; 102% in experiment [3]; 92.8% in experiment [4]; 85.9% in experiment [5]; 73.3% in [6]. Also, the growth in experiment [7] was 101%; in experiment [8] it was 90.4%; in experiment [9], 111%; in [10], 97.8%.
Consider `CC(=O)Nc1cc(F)cc(C(F)(F)F)c1Cl`, for which the growth in experiment [1] is 108%; in experiment [2], 112%; in [3] it was 100%; in [4], 110%; in experiment [5], 89.4%; in experiment [6], 98.2%. The growth is 102% in experiment [7], 97.6% in experiment [8], 103% in [9] and 99.2% in [10].
